The record followed here is PubChem BioAssay AID504652 (National Center for Advancing Translational Sciences (NCATS), 2011).

Structures are written as SMILES. Hit rate of the full screen: of about 360,000 compounds, about 11,000 (3.1%) were called active. No stated cut-off is given here; in the data, active means activity change below about -30%; inactive means the rest. Only a selection was taken, and actives are over-represented in it overall. Square brackets hold non-standard residues; d marks the D form. Peptide text beside a SMILES is read from it. * marks the point of attachment. PhAc = O=C(Cc1ccccc1)*
On the % scale 0 is the no-effect control and ±100 the full control effect.

D(1A) dopamine receptor (Homo sapiens), sequence (P21728 whole entry, looked up): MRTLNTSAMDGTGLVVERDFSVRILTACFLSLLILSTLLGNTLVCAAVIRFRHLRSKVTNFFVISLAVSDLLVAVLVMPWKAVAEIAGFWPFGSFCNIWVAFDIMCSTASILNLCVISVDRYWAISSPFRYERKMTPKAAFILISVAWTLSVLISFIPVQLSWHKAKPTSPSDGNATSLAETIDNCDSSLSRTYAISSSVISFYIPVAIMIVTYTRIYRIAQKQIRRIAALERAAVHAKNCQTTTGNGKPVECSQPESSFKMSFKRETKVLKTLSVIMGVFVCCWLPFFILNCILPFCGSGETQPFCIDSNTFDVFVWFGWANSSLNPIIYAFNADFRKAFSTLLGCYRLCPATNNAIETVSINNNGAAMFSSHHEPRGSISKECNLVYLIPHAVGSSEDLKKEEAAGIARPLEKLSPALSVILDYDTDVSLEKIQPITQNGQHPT

The assay concerns the target D(1A) dopamine receptor (Homo sapiens) (UniProt P21728). Kind of assay: Antagonist of Human D 1 Dopamine Receptor: qHTS. The following applies: HEK293 TREx D1 cells, calcium flux, dopamine EC80; at 10 µM; hits give low values. Summed up:
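HEK293 T-REx cells expressing inducible, force-coupled D1 receptor; no-wash Ca dye, 30–90 min RT. Cmpd → 180 s read at 1 Hz → EC80 DA → 180 s read.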
In general terms: In qHTS, concentration-response curves come from the screen itself.
Turning to `Cc1csc(NC(=O)C2=COCCO2)n1`, the activity change, negative = inhibition was -2.15% (inactive).
As for `O=C(O)C1CCCN1S(=O)(=O)c1ccc2c(c1)CCC2` (configuration not stated), the figure is -38.4% (active); as for `O=C(NCc1ccc2c(c1)OCO2)c1c(O)nc2sccn2c1=O`, 2.36% (inactive); as for `Cc1ccc(C)c(N2CCN(C(=O)Cn3nc(C)c4sc5ccccc5c4c3=O)CC2)c1`, 5.73% (inactive).
As for `O=c1c2ccccc2n(Cc2cccc(Cl)c2)c(=O)n1Cc1ccccc1`, the figure is -3.55% (inactive); as for `CC(C)Sc1ncnc2c1cnn2-c1ccccc1`, 11.9% (inactive).
As for `Oc1cc2c(cc1O)CN(C(=S)NCCc1ccc(Cl)cc1)CCC2`, the figure is -90.5% (active); as for `O=C(CSc1nnc(-c2ccncc2)n1-c1ccccc1)Nc1ccc(Cl)c(Cl)c1`, 7.05% (inactive); as for `O=C(OCCN=C1NS(=O)(=O)c2ccccc21)c1cccc([N+](=O)[O-])c1`, -6.81% (inactive).
Turning to `COc1ccc(Cn2ccn(CC(=O)Nc3cc(C)ccc3C)c(=O)c2=O)cc1`, the activity change, negative = inhibition is 10.1% (inactive).
As for `COc1ccc(N2CCN(c3cc(C)nc4nncn34)CC2)cc1`, the figure is -2.83% (inactive); as for `COC(=O)c1c(C)[nH]c(C(=O)/C=C/c2ccc(Cl)cc2)c1C`, -47.4% (active); as for `COc1cc(Cl)c(C)cc1Nc1nnc(-n2nc(C)cc2C)c2ccccc12`, -5.89% (inactive).
As for `Cc1ccccc1OCc1nc2c3cnn(-c4ccccc4F)c3ncn2n1`, the figure is 3.88% (inactive); as for `O=C(NCCc1c[nH]c2ccccc12)C1CCN(Cc2ccc(Br)cc2)CC1`, -56.3% (active); as for `CCn1cc(C(=O)NCCO)c(=O)c2cc(F)c(N3CCN(C)CC3)cc21`, -5.03% (inactive).
As for `C1=C(CCNc2ncnc3c2cnn3-c2ccccc2)CCCC1`, the figure is -10.6% (inactive); as for `O=C(NCCCN1CCOCC1)c1ccc2c(c1)N(Cc1cccc(F)c1)C(=O)c1ccccc1S2`, -42.1% (active).
Regarding `CCn1ccnc1CN(C)C(=O)c1cc(COc2ccc(Cl)cc2OC)on1`, the activity change, negative = inhibition was -3.88% (inactive).
As for `CCN(Cc1ccncc1)C(=O)c1cccc(S(=O)(=O)N2CCOCC2)c1`, the figure is -44.2% (active); as for `CCOc1ccc(N(CC)S(=O)(=O)N2CCCC(C(=O)Nc3ccc(C(C)=O)cc3)C2)cc1` (configuration not stated), -25.1% (inactive); as for `CC1=C(C(=O)OCC(C)C)C(c2ccc(OCc3ccccc3)cc2)N2C(=O)CCSC2=N1` (configuration not stated), 4.42% (inactive).
As for `O=C(Nc1ccc(N2CCN(C(=O)c3cccs3)CC2)cc1)c1cccnc1Cl`, the figure is 2.63% (inactive).
As for `CCC(C(=O)OCC(=O)Nc1ccc(C(=O)Nc2ccc(OC)cc2)cc1)c1ccccc1` (configuration not stated), the figure is -57.6% (active).
Regarding `Cn1cccc1C(=O)NNC(=O)COc1ccc(Br)cc1`, the activity change, negative = inhibition was 16.4% (inactive).
Regarding `CN1CCN(C(=O)/C(=C\c2ccc3c(c2)OCO3)NC(=O)c2cccs2)CC1`, the activity change, negative = inhibition was -1.26% (inactive).
As for `Cc1c(Cl)cccc1NC(=O)CCS(=O)(=O)c1ccc2c(c1)oc(=O)n2C`, the figure is -0.334% (inactive).
As to `COc1ccc(CN(C)C(=O)CC(c2ccccc2)c2ccccc2)cc1`, the activity change, negative = inhibition was -31.6% (active).
As for `CC(C)(C)OC(=O)N1CCC(c2c(C(=O)NCCc3ccsc3)cnn2-c2ccc(F)cc2F)CC1`, the figure is -6.33% (inactive).
Turning to `CCOc1ccccc1NC(=O)Cn1c(=O)n(-c2cccc(C)c2)c(=O)c2c1c1cc(OC)ccc1n2C`, the activity change, negative = inhibition is 9% (inactive).
As for `Cc1ccc(Cl)cc1N1CCN(C(=O)CN2C(=O)COc3ccc(S(=O)(=O)N4CCOCC4)cc32)CC1`, the figure is 3.53% (inactive); as for `CC1(C(=O)NNC(=S)NCC2CCCO2)CC1(Cl)Cl` (configuration not stated), -33.9% (active); as for `CN(Cc1ccccc1)C(=O)COc1ccccc1`, 2.23% (inactive).
Turning to `Cc1ccc(NC(=O)CCCn2c(=O)c3cccn3c3ccccc32)cc1Cl`, the activity change, negative = inhibition was -14.3% (inactive).
With `CCCS(=O)(=O)N1CCCC(C(=O)NCCN2CCCCC2C)C1` (configuration not stated), the activity change, negative = inhibition was -41.8% (active).
As for `CCOC(=O)c1ccc2[nH]c3c(c2c1)CCCC3NC=O` (configuration not stated), the activity change, negative = inhibition was -2.15% (inactive).
Regarding `CC(C)S(=O)(=O)c1oc(-c2ccc(F)cc2)nc1S(=O)(=O)c1ccc(F)cc1`, the activity change, negative = inhibition is 6.44% (inactive).
As for `CN(C)CCCN1C(=O)CSC1c1ccc([N+](=O)[O-])cc1` (configuration not stated), the figure is 26.5% (inactive); as for `COC(=O)c1c(NC(=O)C(C)Oc2ccc(Cl)c(C)c2)sc(C)c1C` (configuration not stated), 14.5% (inactive).
As for `Cn1nc(C(F)(F)F)c2cc(NC(=O)OCC(C)(C)C)sc21`, the figure is -42.5% (active); as for `COc1ccc(CCNC(=O)Cn2c(=O)n(-c3ccccc3)c(=O)c3c(C)c(C)sc32)cc1OC`, 2.12% (inactive); as for `COc1ccc(NC(=O)NC(C)c2c(-n3cccc3)sc(C)c2C)cc1OC` (configuration not stated), -6.54% (inactive).
As for `NS(=O)(=O)c1ccc(NC(=O)C(=O)Nc2ccc3nc4n(c(=O)c3c2)CCCCC4)cc1`, the figure is -3.24% (inactive); as for `COCc1ccc(CN2CCC(Oc3ccc(C(=O)NCc4ccccn4)cc3)CC2)o1`, -5.9% (inactive); as for `CC(C)(C)OC(=O)N1CCC(c2c(C(=O)N3CCN(c4cccc(Cl)c4)CC3)cnn2-c2cccc(Cl)c2)CC1`, -2.09% (inactive).
For the molecule `CCOC(=O)c1c(-c2ccc(OC)cc2)oc2ccc(OCc3ccc(C(=O)OC)cc3)cc12`, the activity change, negative = inhibition is 4.56% (inactive).
As for `CCOc1ccccc1NC(=O)CN1CCCN(Cc2cccc(Cl)c2)S1(=O)=O`, the figure is 2.3% (inactive).
With `COc1cccc(-n2ccn(CC(=O)NCc3ccc(C)cc3)c(=O)c2=O)c1`, the activity change, negative = inhibition was -17.3% (inactive).
For the molecule `COc1ccc2oc(=O)c(-c3cn4c(n3)sc3cc(OC)ccc34)cc2c1`, the activity change, negative = inhibition was 2.94% (inactive).
As for `O=C(CC1Oc2ccc(Cl)cc2NC1=O)NCc1ccccc1` (configuration not stated), the figure is -13.4% (inactive); as for `O=C(CSc1nc2ccccc2nc1Cc1ccccc1)N1CCCCC1`, -12.3% (inactive).
Turning to `CC(C)C[C@@H](NC(=O)[C@H]1CCCN1C(=O)Cc1ccccc1)C(N)=O` (PhAc-[dP]-[dL]-NH2), the activity change, negative = inhibition is 30% (inactive).
Turning to `CC(=O)Cc1nsc(NC(=O)c2ccc(Cl)cc2Cl)n1`, the activity change, negative = inhibition was -11.9% (inactive).
As for `CC1CCN(C(=O)c2cccc(S(=O)(=O)N3CCCc4ccccc43)c2)CC1`, the figure is -43.6% (active); as for `CCn1cc(C(=O)N2CCN(c3cc(Cl)ccc3C)CC2)c(=O)c2cc(S(=O)(=O)N3CCCC3)ccc21`, -6.15% (inactive).
Turning to `CC(=O)O[C@H]1CC[C@@]2(C)[C@@H](CC[C@@H]3[C@@H]2CC[C@]2(C)[C@@H](C(C)(C)O)C[C@@H]32)C1`, the activity change, negative = inhibition was -15.9% (inactive).
As for `COc1cc([N+](=O)[O-])cc([N+](=O)[O-])c1NC(=O)N1CCOCC1`, the figure is -32.7% (active); as for `Cc1cccc(CC(=O)N2CC(=O)Nc3ccc(F)cc3C2c2ccccc2)c1` (configuration not stated), -5.67% (inactive); as for `COc1cccc(COc2ccc(N(C)S(=O)(=O)c3ccccc3)cc2)c1`, -1.51% (inactive).
As for `CC(C)(C)c1ccc(C(=O)NCC(c2ccc(Cl)cc2)N2CCOCC2)cc1` (configuration not stated), the activity change, negative = inhibition is -13.3% (inactive).
For the molecule `Cc1ccc2c(c1)c1c(c(=O)n(-c3ccccc3)c(=O)n1CC(=O)c1ccc(Cl)cc1)n2C`, the activity change, negative = inhibition is -16% (inactive).
As for `Cc1nn(-c2ccccc2)c(C)c1NC(=O)COC(=O)c1cc(Cl)ccc1O`, the figure is -7% (inactive).
As for `Cc1cc(-c2ccc(S(=O)(=O)N3CCc4ccccc4C3)s2)on1`, the figure is -15.7% (inactive).
As for `Cc1ccccc1NC(=O)Cc1nc(COC(=O)c2ccc(C(F)(F)F)cc2)cs1`, the figure is -34.6% (active); as for `O=C(NCC(c1ccco1)S(=O)(=O)c1cccs1)c1ccc(F)cc1` (configuration not stated), -7.39% (inactive); as for `Cc1ccccc1NC(=O)Cc1nc(COC(=O)c2cccnc2Cl)cs1`, -12% (inactive).
As for `CCc1sc(C(=O)N2CCN(CC(=O)Nc3cccc(F)c3)CC2)cc1C`, the activity change, negative = inhibition was -30.4% (active).
As for `NS(=O)(=O)c1ccc2nc(NC(=O)C3=COCCO3)sc2c1`, the figure is 1.85% (inactive); as for `CCOc1ccc(NC(=O)c2cnn(-c3ccccc3)c2-n2cccc2)cc1`, -0.471% (inactive).
As for `Cc1ccc2onc(CC(=O)N3CCN(c4ccc(Cl)cc4)CC3)c2c1`, the figure is -0.0287% (inactive).
As for `COc1cc(OC)c(-n2c(C)cc(C=O)c2C)cc1Cl`, the figure is 14.6% (inactive).
In the case of `NC(=O)C[C@@H]1NC(=O)CNC(=O)c2cc([N+](=O)[O-])cc(I)c2NCCC(C(N)=O)NC1=O` (some centres not stated), the activity change, negative = inhibition was -30.2% (active).
As for `Cc1nn(-c2ccc(N3CCCCC3)nn2)c(C)c1CCC(=O)NCc1ccccc1F`, the activity change, negative = inhibition was -7.94% (inactive).
`CC1=C(c2ccc(C)cc2)S(=O)(=O)NC1=NCCCN1CCN(c2cc(C)ccc2C)CC1`: the activity change, negative = inhibition is 10.4% (inactive).
As to `COc1ccc(-c2nc(CN3CCC(C(=O)NCCN(CC(C)C)CC(C)C)CC3)c(C)o2)cc1OC`, the activity change, negative = inhibition is -3.04% (inactive).
As for `CC(=O)Nc1ccc(S(=O)(=O)N2CCCC2C(=O)O)cc1` (configuration not stated), the figure is 2.28% (inactive); as for `Cc1nn(-c2ccccc2)c(C)c1NC(=O)CCl`, -2.92% (inactive).
As for `CCOC(=O)C1=C(CCc2ccccc2)NC(=O)NC1c1ccc2ccccc2c1` (configuration not stated), the figure is 13.1% (inactive).
Regarding `CONC(=O)c1cc(OCC(F)(F)F)ccc1OCC(F)(F)F`, the activity change, negative = inhibition is 8% (inactive).
As for `CCOC(=O)CSc1nnc(CNC(=O)c2cccs2)n1-c1ccccc1`, the figure is -4.34% (inactive); as for `COc1ccc(OC)c(NC(=O)CN2CCCN(Cc3cc(C)ccc3C)S2(=O)=O)c1`, 2.17% (inactive); as for `CCCN1CCN(CCCNC(=O)Cn2nc(CC)n3c(cc4occc43)c2=O)CC1`, -17.4% (inactive).
On to `O=c1cc(Cn2nnc(-c3ccc(Cl)cc3)n2)nc2sccn12`, for which the activity change, negative = inhibition is -32.8% (active).
As for `Cc1cc(OCC(=O)NCC2(N(C)C)CCCCC2)cc(C)c1Cl`, the figure is 1.84% (inactive).
For `CCOC(=O)c1ccc(NC(=O)C2CC(=O)N(c3ccc4c(c3)OCCO4)C2)cc1` (configuration not stated), the activity change, negative = inhibition is 6.91% (inactive).
Turning to `CCN(C(=O)CN1C(=O)/C(=C/c2ccc(F)cc2)SC1=S)C1CCS(=O)(=O)C1` (configuration not stated), the activity change, negative = inhibition is 6.56% (inactive).
Take `CCN(C(=O)CSc1nnc(-c2ccncc2)o1)c1ccccc1`: the activity change, negative = inhibition was -3.41% (inactive).
